# Shown are actives, neighbours in structure and some others; about 3.7% of the full set was active somewhere.
# BoNT F protease: BoNT F light chain protease inhibition | inhibition, % at 10 µM | Multiplex microsphere protease cleavage assay, flow cytometry | hit rate 0.22% among 360,000 | AID 588497; in the data active means inhibition above about 35%, passing the limit was not always enough; inconclusive means no clear call, values can overlap the other calls
# BoNT A protease: blocks Botulinum neurotoxin A light chain protease. inhibition, % at 10 µM. hit rate 0.17% among 360,000. multiplex microsphere protease substrate cleavage, flow cytometry
# Anthrax LF prot: inhibitors of Bacillus anthracis lethal factor protease | P15917 | multiplex microsphere protease cleavage assay, LF | inhibition, % at 10 µM | hit rate 0.12% among 360,000 | AID 588501
# Target sequence (P15917 whole entry, looked up): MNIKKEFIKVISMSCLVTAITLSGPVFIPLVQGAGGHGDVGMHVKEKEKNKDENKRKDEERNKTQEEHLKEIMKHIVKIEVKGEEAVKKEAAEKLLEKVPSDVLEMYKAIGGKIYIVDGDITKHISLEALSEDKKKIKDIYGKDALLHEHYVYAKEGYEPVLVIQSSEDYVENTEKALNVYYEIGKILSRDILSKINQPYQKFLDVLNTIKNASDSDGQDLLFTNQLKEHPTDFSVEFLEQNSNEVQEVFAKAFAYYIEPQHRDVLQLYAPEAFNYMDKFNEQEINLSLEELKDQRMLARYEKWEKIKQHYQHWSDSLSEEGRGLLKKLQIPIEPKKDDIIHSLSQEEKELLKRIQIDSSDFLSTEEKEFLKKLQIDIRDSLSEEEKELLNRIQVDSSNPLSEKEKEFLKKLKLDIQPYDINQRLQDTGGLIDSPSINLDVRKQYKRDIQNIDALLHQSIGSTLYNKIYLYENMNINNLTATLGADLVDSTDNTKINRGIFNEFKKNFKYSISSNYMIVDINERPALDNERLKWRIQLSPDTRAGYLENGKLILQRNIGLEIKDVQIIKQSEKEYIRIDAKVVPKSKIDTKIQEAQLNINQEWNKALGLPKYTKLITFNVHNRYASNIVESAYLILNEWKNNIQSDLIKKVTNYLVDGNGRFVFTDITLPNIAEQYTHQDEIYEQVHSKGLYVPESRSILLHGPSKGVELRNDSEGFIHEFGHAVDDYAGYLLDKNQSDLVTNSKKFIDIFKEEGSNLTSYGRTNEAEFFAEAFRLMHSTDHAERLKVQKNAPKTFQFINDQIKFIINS
# MazF activator: MazEF (E. coli) toxin RNase activation. FAM/BHQ RNA-DNA oligo cleavage fluorescence, 5 h. hit rate 0.32% among 350,000. activation, % at 20 µM. P0AE70; in the data active means activation above about 50%
# Autofluor counter: flagged as autofluorescent in microsphere protease counterscreen | compound autofluorescence counterscreen, microsphere flow cytometry; active compounds read high | fluorescence intensity (test concentration not listed) | hit rate 3.1% among 360,000 | AID 624483; in the data active means fluorescence intensity above about 16000; inconclusive means no clear call, values can overlap the other calls
# Hits are given with their value; . = inactive; ? = inconclusive; / = no result shown. Unless noted, no stated cut-off is given here; in the data, active means inhibition above about 30%; inconclusive means no clear call, values can overlap the other calls; inactive means below that.
SMILES,BoNT F protease,BoNT A protease,Anthrax LF prot,MazF activator,Autofluor counter
COc1ccc(-c2nnnn2-c2ccc(F)cc2F)cc1,.,.,.,.,.
O=S(=O)(Nc1nccs1)c1ccc(NS(=O)(=O)c2cccs2)cc1,.,.,.,.,19362
CN(C)c1ccc(NC(=O)CN2C(=O)c3ccccc3C2=O)cc1,39.1,.,.,.,.
CCCc1cnc(NCCNCC(O)COc2ccc(Cl)c(Cl)c2)nc1 (stereo unspecified),/,/,/,.,/
CCOC(=O)C1CCCN(CC(=O)NC2CC2)C1 (stereo unspecified),.,.,.,.,16644
O=C(Nc1nc(-c2ccccc2)cs1)C1CCCCN1S(=O)(=O)c1ccc(Cl)cc1 (stereo unspecified),.,.,.,.,16281
COc1cccc(-c2nnc3n2N=C(c2cc(OC)ccc2OC)CS3)c1,.,.,.,.,.
Cc1cc(C(=O)NCCCOC(C)C)c2ccccc2n1,.,.,.,.,22118
O=C(Nc1ccc2c(c1)CCC2)C1COc2ccccc2O1 (stereo unspecified),.,.,.,.,23530
CC(=O)N1CCOCCOCCN(C(C)=O)CCOCCOCC1,.,.,.,.,.
CCOc1cccc2sc(N(CCCN(C)C)C(=O)c3ccc(S(=O)(=O)N4CCc5ccccc5C4)cc3)nc12,.,.,.,50,.
Cc1ccnn1Cc1cc(C(=O)O)c2ccccc2n1,.,.,.,.,.
CN1CCn2cnc(C(=O)N[C@@H](Cc3ccccc3)C(=O)OC(C)(C)C)c2C1=O,.,.,.,.,.
Cc1ccc(-n2c(-c3ccc(Br)cc3)c[n+]3c2CCc2ccc4cccnc4c2-3)cc1,.,.,.,.,21635
Cn1c(=O)c2nc(NCc3ccccc3)sc2n(C)c1=O,.,.,.,.,.
CC(=O)c1ccc(NC(=O)C2CCCNC2=O)cc1 (stereo unspecified),.,?,.,.,21778
C=CCn1c(SCC(=O)NCCO)nc2sc(C)c(C)c2c1=O,.,.,.,.,.
COc1nnc(-c2ccc(N3CCCCC3)c(NC(=O)C3CCCCC3)c2)c2ccccc12,.,.,.,.,.
N#CC/C(N)=N/Nc1nc2ccccc2nc1Cc1ccccc1,.,.,31,.,.
CCn1c(SCC(=O)NCc2ccc3c(c2)OCO3)nnc1-c1c[nH]c2ccccc12,.,.,.,.,.
Cc1ccc(C)c(N2CCN(C(=O)CCc3nc(-c4ccc(Br)cc4)no3)CC2)c1,.,.,.,.,.
C=CCc1cc(C=C2C(=O)NC(=O)NC2=O)cc(OC)c1OCc1ccc(C(=O)O)cc1,.,.,.,.,.
CC(C)(C)OC(=O)N[C@@H](Cc1ccccc1)c1nnc(SCC(=O)O)o1,.,.,.,.,.
Cc1cc2ncn(C3CC(=O)N(Cc4ccccc4)C3=O)c2cc1C (stereo unspecified),.,.,.,.,.
Cc1ccc(Cl)cc1N1CCN(S(=O)(=O)c2c(C)[nH]c(=O)[nH]c2=O)CC1,.,?,.,.,19342
SMILES,BoNT F protease,BoNT A protease,Anthrax LF prot,MazF activator,Autofluor counter
COc1ccccc1N1CCN(C(=O)C(Cc2ccccc2)NC(=O)C2CCCCC2)CC1 (stereo unspecified),.,.,.,.,25307
CC(NC(=O)c1ccc2c(c1)OCCO2)C(=O)O (stereo unspecified),.,.,.,.,.
Cc1ccc(NC(=O)c2sc(Cl)nc2-c2ccccc2)cc1C,.,.,.,67,.
C=CCSC1=C(C#N)C2(CCCCC2)C(C#N)C(=O)N1 (stereo unspecified),.,?,.,.,19902
CCCCNC(=O)C(NC(=O)c1ccc(=O)[nH]c1)C(=O)c1ccccc1 (stereo unspecified),.,.,.,/,.
CC(C)c1ccc(-c2cc(C(=O)N3N=C(C(F)F)CC3(O)C(F)F)c3ccccc3n2)cc1 (stereo unspecified),.,.,.,.,.
O=C(CNC(=O)Cc1ccccc1)NCC(=O)N1CCCCC1,.,.,.,.,.
S=C(Nc1ccc2[nH]ccc2c1)NC1CCCCC1,?,.,.,.,.
COc1ccc(NC(=O)Nc2cccc([N+](=O)[O-])c2)cc1Cl,.,.,.,106,.
COc1cccc(-c2nnc3n2N=C(C(C)(C)C)CS3)c1,.,.,.,.,23357
CCC1CCCCN1C(=O)c1ccc2c(c1)C(=O)N(c1ccc(C)cc1)C2=O (stereo unspecified),.,.,.,.,.
CCc1nc(Nc2ccncc2)c2oc3ccccc3c2n1,.,.,.,.,20587
CC(=O)Nc1cc(C)ns1,.,.,.,.,.
CCOC(=O)CSc1nc2ccccc2n1CC(=O)NC(C)(C)C,.,.,.,.,21055
Cc1cc(C)n(-c2nnc(NC(C)(C)C)nn2)n1,.,.,.,.,.
CC(C)(C)OC(=O)C[C@@H]1C/C=C\C[C@H](CC(=O)N(CCO)Cc2ccccc2)C(=O)N[C@H](C(C)(C)C)COC1=O,.,.,.,.,.
CCC(C)c1nc2ccsc2c(N2CCOC2=O)c1-c1ccccc1 (stereo unspecified),.,.,.,.,.
COc1ccc(C(=O)Nn2c(SCC(=O)NCc3ccco3)nc3ccccc3c2=O)cc1,.,.,.,.,.
COc1cccc(S(=O)(=O)N(C)C[C@H]2Oc3cc(Br)ccc3S(=O)(=O)N([C@@H](C)CO)C[C@H]2C)c1,.,.,.,.,.
Cn1sc(NC(=O)c2ccccc2Cl)nc1=O,.,.,.,.,24069
O=C(COc1ccccc1)N(Cc1ccccc1)c1nc(-c2ccccc2)cs1,.,.,.,.,21962
O=C(CCN1C(=O)c2ccccc2S1(=O)=O)NCc1ccc(F)cc1,?,?,?,.,?
O=C(NC(Cc1ccc(F)cc1)C(=O)O)c1ccccc1 (stereo unspecified),.,.,.,.,.
O=C(COC(=O)c1ccc(OC(F)(F)F)cc1)NCCN1C(=O)CSC1=O,/,/,/,.,/
COc1ccc(C(=O)Nn2c(SCC(=O)c3ccc(Cl)cc3)nc3ccccc3c2=O)cc1,.,.,.,.,20288
SMILES,BoNT F protease,BoNT A protease,Anthrax LF prot,MazF activator,Autofluor counter
CN1CCN(S(=O)(=O)c2ccc(NC(=O)c3csc4ccccc34)cc2)CC1,.,?,.,.,16528
COc1cc(Cl)c(C)cc1NC(=O)CSc1ccc(C)cc1,.,.,.,.,23633
CC(C)(C)c1ccc(-c2n[nH]c(=S)n2C2CCCC2)cc1,.,?,.,.,22762
Cc1ccc(S(=O)(=O)N2C(=O)CCC2C(=O)N2CCCCC2)cc1 (stereo unspecified),?,.,.,.,.
O=S(=O)(c1cccc(Cl)c1)N1CCCC1,.,.,.,.,24145
C(=N\n1cnnc1)/c1cccc(Oc2ccccc2)c1,.,.,.,.,22913
CC(C)C[C@H](NC(=O)C1CC(=O)N(c2ccc3c(c2)OCCO3)C1)C(=O)N1CCCCC1 (stereo partly specified),.,.,.,.,.
CC1CCCC(NC(=O)COC(=O)Cc2ccccc2)C1C (stereo unspecified),.,.,.,.,17041
COC(=O)CCCCC1SCC(NC(=O)c2ccccc2)C1Cl (stereo unspecified),.,.,.,.,.
COc1cc(C(=O)NCCSc2ccc(Br)cc2)cc(OC)c1OC,.,.,.,.,18300
O=C(c1csc2ccccc12)N1CCCCCC1,.,.,.,.,20758
CCOc1cc(NC(=O)CC(C)C)c(OCC)cc1NC(=O)CCn1nnc2ccccc21,.,.,.,.,21013
Cc1ccccc1-c1noc(C23CC4CC(CC(C4)C2)C3)n1,.,.,.,.,21714
COc1ccc(C)cc1S(=O)(=O)NCCC1=CCCCC1,.,.,.,.,.

# High-throughput results from PubChem.
